From PubChem
This is a sample that favours compounds with a hit; in the whole collection about 5.4% have one here.
ALR H2O2 inh = inhibitors of human sulfhydryl oxidase ALR | P55789 | inhibition, % (no concentration beside the values) | 3.8% of 290,000 active | purified ALR, DTT oxidation, H2O2 HRP-luminol luminescence | AID 485317;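 active = mean replicate inhibition above about 79%, with every replicate also reaching it, limit read from the data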
Target sequence (P55789 whole entry, looked up): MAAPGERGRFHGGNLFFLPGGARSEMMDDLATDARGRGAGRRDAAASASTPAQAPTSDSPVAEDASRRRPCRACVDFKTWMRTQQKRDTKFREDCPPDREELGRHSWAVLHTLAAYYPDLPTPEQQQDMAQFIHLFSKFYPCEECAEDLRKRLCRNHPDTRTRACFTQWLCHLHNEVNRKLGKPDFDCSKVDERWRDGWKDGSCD
JMJD2C inh = inhibitors of human GASC-1 (JMJD2C) demethylase | 0.069% of 330,000 active | Q9H3R0 | AID 2099 | GST-JMJD2C(1-420) H3K9me3 demethylation, DELFIA europium | inhibition, % at 2.35 µM;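 active = more than half of a compound's replicate wells show inhibition beyond 50%, single wells judged on their own value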;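 also: signal counts dimethyl H3K9 product captured on neutravidin plate; 0% = median of DMSO wells and 100% = 0.3 times that DMSO median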
Exocytosis inh = blocks lytic granule exocytosis; AID 651702; 0.66% of 360,000 active; inhibition, % at 10 µM; TALL-104 LAMP-1 surface exposure, flow cytometry; cells stimulated with thapsigargin and PMA;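 active = inhibition above about 55%, limit read from the data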
beta cell repl = induces beta-cell replication in MIN6 cells | MIN6 cells proliferation, ATPlite luminescence, 48 h; cells starved in 0.2% serum; 100% = growth in 10% serum | proliferation, % at 10 µM | 0.29% of 330,000 active | AID 2380;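 active = compounds whose signal lies at least 3.5 SD above the mean of all wells on their plate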;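 also: 0% = DMSO-treated cells in low-serum medium and 100% = 10% serum control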
SMARCA2 activ = SMARCA2 function activation, primary screen; MG213 cells, MMTV-luciferase reporter, dexamethasone, overnight; AID 652017; 1% of 370,000 active; activation, % at 9.1 µM; in the data active = activation above about 7.8%;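 also: 0% = vehicle wells and 100% = reference activator wells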
PfM18AAP inh = PfM18AAP enzyme inhibition | recombinant PfM18AAP, H-Glu-NHMec fluorogenic cleavage | inhibition, % at 7.35 µM | 1.2% of 290,000 active;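 active = inhibition above the campaign mean inhibition over all tested compounds plus 3 SD, cut at about 28% in these data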;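 also: 0% = plate median of test compound wells and 100% = 2 mM ZnCl2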
Active calls of the source: *; ? = inconclusive; · = not tested or not shown.

SMILES | ALR H2O2 inh | JMJD2C inh | Exocytosis inh | beta cell repl | SMARCA2 activ | PfM18AAP inh
C[C@@H]1ON(C)[C@H]2C[C@H]3c4[nH]c5cccc(Br)c5c4CCN3C(=O)[C@@H]12 | · | · | · | · | 3.8 | ·
COC(=O)[C@]12C[C@H](CC(=O)NCC3CCCCC3)C(=O)N(Cc3ccccc3)C1=C[C@H](C(C)(C)C)O[C@@H]2C | · | · | · | · | -6.6 | ·
CCOC(=O)c1nc2ccccc2c(C)c1C | · | -0.4 | -2.9 | -0.2 | -1.9 | -13.4
CC1(C)Cc2nc3n[nH]c(N)c3cc2CO1 | 87.0* | -0.3 | 0.0 | -2.6 | -3.1 | 7.4
CC(C)(C)c1ccc(C#C[C@@H]2C=C[C@@H](O)[C@@H](COC(=O)Nc3ccccc3)O2)cc1 | · | · | · | · | 1.0 | ·
COc1ccc2nc(-c3ccc(N)cc3)[nH]c2c1 | 99.2* | -15.0 | -1.2 | -2.9 | -4.6 | -0.8
COc1cccc(C2NC(CCSC)(C(=O)O)C3C(=O)N(C(C)C)C(=O)C23)c1O (configuration not stated) | 98.1* | -19.0 | -3.7 | -1.9 | -0.3 | 3.5
CCSc1nc2cc(OC)c(OC)cc2c(=O)n1CCc1ccccc1 | -19.2 | -4.2 | -0.7 | -4.1 | -0.4 | -2.8
Cc1cccc(NC(=O)CSCC(=O)Nc2cccc3ncccc23)c1 | 99.2* | -1.8 | 1.5 | -1.8 | -1.8 | ·
O=C1C(=Cc2ccccc2Cl)CCc2ccccc21 | · | · | 3.1 | · | -0.4 | ·
Cc1ccc(C(=O)/C=C/c2ccco2)c(O)c1 | 98.5* | 7.2 | -2.9 | -3.0 | 3.2 | 0.8
Cc1cccc(NC(=O)C2CCCN(S(=O)(=O)c3c(C)nn(C)c3C)C2)n1 (configuration not stated) | -1.0 | 63.0* | -4.7 | -5.2 | -0.8 | -3.5
COc1cccc(C(=O)NCCN2C(=O)C3C4C=CC(C4)C3C2=O)c1 (configuration not stated) | · | · | · | · | -0.1 | ·
Cc1nn(Cc2ccc(Cl)cc2)c(C)c1N | 93.8* | -3.7 | -1.7 | -3.2 | -3.5 | 0.1
COC(=O)[C@]12C[C@H](CC(=O)NCc3cccc4ccccc34)C(=O)N(Cc3ccc4c(c3)OCO4)C1=C[C@H](COCc1ccccc1)O[C@@H]2C | · | · | · | · | -7.7 | ·
CCCn1c(C(C)NC(=O)c2ccccc2)n[nH]c1=S (configuration not stated) | 94.3* | 4.8 | 12.1 | 0.5 | 4.2 | 23.8
CCCOC(=O)C1=C(C)NC2=C(C(=O)CCC2)C1c1ccc(N(C)C)cc1 (configuration not stated) | 90.7* | -2.0 | 1.8 | -2.7 | -1.7 | 3.5
COc1ccccc1CCn1cnc(-c2ccccc2)c1CC(C)C | · | · | · | · | -7.7 | ·
COc1ccc(C(C[N+](=O)[O-])c2c(-c3ccccc3)cc3ccccn23)cc1OC (configuration not stated) | 9.0 | -7.0 | 0.2 | -5.5 | 1.1 | 21.3
Cc1ccc(CNC(=O)C2CCC(=O)N2Cc2ccccc2Cl)cc1 (configuration not stated) | · | -6.2 | 11.8 | 2.7 | -0.5 | 2.4
COc1cc(OC)cc(C(=O)NNc2nc3cc4c(cc3s2)OCO4)c1 | ? | -0.8 | -2.0 | -2.0 | 1.3 | 31.2*
N#CCC(=O)Nc1ccc(C(=O)OCC(=O)N(Cc2ccccc2)C2CCS(=O)(=O)C2)cc1 (configuration not stated) | 100.0* | 8.1 | -1.4 | 0.6 | 0.4 | 2.4
CCOc1ccc(-n2c(COc3ccc(C)cc3)nnc2SCC(=O)c2ccc3ccccc3c2)cc1 | · | · | · | · | 1.0 | ·
O=C(c1ccco1)N1CCCC(Nc2ccc3c(c2)OCCO3)C1 (configuration not stated) | 98.5* | -59.4 | -14.4 | -3.7 | 4.1 | 1.5
O=C(O)c1cccc(NC(=O)c2cccc(S(=O)(=O)Nc3cccc([N+](=O)[O-])c3)c2)c1 | 75.7* | 5.9 | 2.5 | -4.3 | -1.2 | 9.5
COc1ccc(/C=N/NC(=O)C(=O)NCC2CCCO2)cc1 (configuration not stated) | -10.5 | 4.6 | -1.3 | 0.0 | -4.2 | -4.3
CCCC(=O)N1CCOCC1c1cc(C(=O)NCc2ccccc2)no1 (configuration not stated) | · | · | 5.3 | · | -2.2 | ·
O=C(COc1ccc(Br)cc1)Nc1ccncc1 | 3.3 | 13.7 | -2.3 | 1.8 | -1.8 | 0.0
COc1ccc(-c2noc(CN3CCN(c4ccccc4F)CC3)n2)cc1OC | 99.7* | -3.5 | -0.9 | -2.3 | -0.1 | -0.1
